Screen size: about 320,000 compounds; about 1,300 (0.41%) were called active. Roughly 3% stayed inconclusive and do not appear here. The rule behind the calls is not given here. The list is a sample of the results. Potency and affinity values are given separately.

Drawing on PubChem BioAssay AID488890 (Southern Research Specialized Biocontainment Screening …, 2010), this text covers inhibition for 119 compounds.

This assay can be described thus: growth inhibition of non-replicating M. tuberculosis (AID 488890).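 Note: plate controls were DMSO cells for no effect and high antibiotic wells for full effect.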 The settings on record: Mycobacterium tuberculosis non-replicating, at 25 µM, stronger effect = higher value.
On to `O=C1CN(C(=O)c2cccc(Br)c2)c2ccccc2N1`, for which the inhibition was -8.78%.

As for `Cc1nnc(NC(=O)CCC(=O)N2CCN(CCOc3cccc4ccccc34)CC2)s1`, the inhibition is 16.7%.

As for `CCCCOC(=O)Nc1cc(C(=O)OC)ccc1C(=O)OC`, the inhibition stood at 18.2%.

As to `N#Cc1ccc(OCC(=O)Nc2nc(-c3ccncc3)cs2)cc1`, the inhibition stood at 10%.

`Cc1c([N+](=O)[O-])c([N+](=O)[O-])nn1CC(=O)NCc1cccnc1`: the inhibition stood at 6.05%.

Take `Cn1c(=O)c2c(SCCN3CCOCC3)nc(C3CCCC3)nc2n(C)c1=O`: the inhibition came out at 19.1%.

Turning to `CCOc1ccc(C(=O)N/N=C/c2cc([N+](=O)[O-])cs2)cc1`, the inhibition came to 69.5%.

`COc1cc(C(=O)N/N=C/c2ccsc2C)cc(OC)c1OC`: the inhibition was determined as 0.65%.

Consider `CCOc1ccc(CC(=O)OCc2cc(=O)n3cc(Br)ccc3n2)cc1`, for which the inhibition was determined as 50.5%.

Take `COc1ccc(CC(=O)OCc2cc(=O)n3cc(Br)ccc3n2)cc1OC`: the inhibition stood at 13.9%.

With `O=C(OCc1nnc(-c2ccccc2)o1)c1ccc([N+](=O)[O-])o1`, the inhibition stood at 64.9%.

Turning to `O=C(OCc1nnc(-c2ccccc2)o1)c1cccnc1Cl`, the inhibition came to 6.83%.

Turning to `CC(=O)OCc1nc2ccccc2s1`, the inhibition was -0.84%.

For `Cc1onc(-c2ccccc2)c1C(=O)OCc1nnc(-c2ccc([N+](=O)[O-])cc2)o1`, the inhibition stood at 48%.

Turning to `O=C(OCc1nnc(-c2ccccc2)o1)c1ccccc1`, the inhibition is 73.8%.

Consider `CCOC(=O)c1cccc(COC(=O)c2cccc(-c3nnc(-c4ccccc4)o3)c2)c1`, for which the inhibition was 18.4%.

Consider `CCOC(=O)c1ccc(Cn2c(-c3ccccc3)nnc2-c2ccccc2)o1`, for which the inhibition was 11.2%.

Regarding `CCOC(=O)Nc1nc2ccccc2s1`, the inhibition is -2.43%.

For the compound `Cc1cc(C(=O)CSc2nc3ccc(Cl)cc3[nH]2)c(C)n1Cc1ccco1`, the inhibition came to 13.9%.

For `COc1ccc(CN2C(=O)c3cccnc3C2Nc2ccc(C)cc2)cc1` (centres undefined), the inhibition was 27%.

In the case of `CN(CC(=O)NCc1ccccc1Cl)S(=O)(=O)c1ccc2c(c1)n(C)c(=O)c(=O)n2C`, the inhibition is -4.13%.

For the compound `CCOC(=O)CC(=O)COc1nc2cc3c(nc2o1)CCCC3`, the inhibition was -11.4%.

Turning to `NCCCC[C@H](NC(=O)C1CCNCC1)c1nnc(CN)o1`, the inhibition is -30.9%.

For the compound `CCC/C(=C1/c2ccccc2C(=O)N1c1ccccc1)c1cnc(OC)nc1`, the inhibition worked out at 24.1%.

On to `COc1ccc(CN2CCN(c3ccccc3OC)CC2)cc1OC`, for which the inhibition is -6.29%.

On to `O=C(COC(=O)c1ccc(Br)o1)Nc1nc2ccccc2s1`, for which the inhibition was 71.5%.

Take `Nc1ccc(C(=O)OCc2nc3ccccc3s2)cc1`: the inhibition was determined as 68.4%.

Take `COc1ccc(C2=NOC(C(=O)N(C)Cc3ccccc3)C2)cc1` (centres undefined): the inhibition came out at 48.3%.

`O=C(c1ccc(F)cc1)C(Cc1ccccc1)N1CCCCC1` (centres undefined): the inhibition turned out to be 63.6%.

Consider `Cc1cc(=O)n2ccsc2n1`, for which the inhibition amounted to 0.97%.

On to `Cc1ccn2c(=O)cc(C)nc2c1`, for which the inhibition was 4.9%.

Consider `CCOc1ccc(N(CC(=O)N2CCN(c3ccc(F)cc3)CC2)S(=O)(=O)c2c(C)noc2C)cc1`, for which the inhibition is 21.6%.

As to `COC(=O)CSc1nnc(-c2ccccc2OC)o1`, the inhibition is 77.4%.

With `Cn1nc([N+](=O)[O-])nc1Sc1nnc(-c2ccccc2)o1`, the inhibition came to 78%.

On to `CCCOc1ccc(N2CC(C(=O)NC(C)C)CC2=O)cc1` (centres undefined), for which the inhibition was -9.57%.

For the compound `CCC(=Nc1cccc(C(F)(F)F)c1)c1c(O)n(C)c(=O)n(C)c1=O`, the inhibition is -2.54%.

On to `CCC(=Nc1ccc2c(c1)CCC2)c1c(O)n(C)c(=O)n(C)c1=O`, for which the inhibition amounted to 7.71%.

With `COc1cccc(OC)c1C(=O)OCC(=O)N1CC(C)CC(C)C1` (centres undefined), the inhibition is -15.5%.

Turning to `Cc1nc2ccccc2c(=O)n1/N=C/c1c(O)ccc2ccccc12`, the inhibition is 40.6%.

For `Cc1nnc(C)n1/N=C/c1c(O)ccc2ccccc12`, the inhibition turned out to be 3.2%.

Regarding `Fc1cccc(Nc2cc(-n3cccn3)ncn2)c1`, the inhibition came to 21.4%.

Consider `CN(Cc1cccs1)S(=O)(=O)c1ccc(Cl)cc1F`, for which the inhibition was 44.2%.

As for `Oc1oc(-c2ccco2)nc1C=Nc1ccccc1`, the inhibition is 17%.

With `Cc1ccc(N=Cc2nc(-c3ccco3)oc2O)cc1`, the inhibition worked out at 73.2%.

As for `CC(C)(O)C#Cc1ccc(CN2CCN(C3CCCCC3)C(CCO)C2)s1` (centres undefined), the inhibition came out at 11.2%.

Turning to `CCN(CC)CCOC(=O)/C=C/c1ccccc1OC`, the inhibition is -10.5%.

`COc1ccc(NC(=O)Nc2ccccc2F)c(C)c1`: the inhibition amounted to 20.6%.

In the case of `COc1ccc(C)cc1Nc1n[n+](-c2ccccc2)c(-c2ccc(SC)cc2)s1`, the inhibition came out at 76.9%.

In the case of `CCOc1cc(-c2sc(Nc3ccc(CC)cc3)n[n+]2-c2ccccc2)ccc1OC`, the inhibition is 63.8%.

Take `Oc1cc2c(cc1CN1CCN(c3ncccn3)CC1)OCO2`: the inhibition worked out at 8.73%.

On to `N#Cc1nc(-c2cccs2)oc1NCc1ccccc1`, for which the inhibition turned out to be 29.7%.

For `C=CCNc1oc(-c2cccs2)nc1C#N`, the inhibition was -2.7%.

Turning to `CC1CCCC(NS(=O)(=O)c2cc3c(cc2Cl)NC(=O)CO3)C1C` (centres undefined), the inhibition came to 31.5%.

For the compound `Cc1ccc(C2(C)NC(=O)N(CC(=O)N(C)CC(=O)Nc3cccc4ccccc34)C2=O)cc1` (centres undefined), the inhibition turned out to be 7.1%.

On to `O=C1CN=C(c2ccccc2)c2cc(Cl)ccc2N1`, for which the inhibition stood at 5.86%.

With `COc1ccc(C2=NCC(=S)Nc3ccc(Cl)cc32)cc1OC`, the inhibition was -21%.

`O=C(CN1C(=O)C(=O)N(CCC2=CCCCC2)C1=O)Nc1ccc(F)cc1F`: the inhibition came to 8.84%.

For `Cc1nc2ccccc2nc1OCC(=O)Nc1cc(C(F)(F)F)ccc1N1CCOCC1`, the inhibition stood at 5.99%.

As for `O=C1O/C(=C/c2ccccc2)c2ccccc21`, the inhibition was -7.13%.

As to `CN(C)/C=C1/OC(=O)C(C#N)=C1c1ccc(Cl)cc1`, the inhibition is -0.58%.

With `COc1cc(/C=C/[N+](=O)[O-])ccc1OC(=O)c1cc2ccccc2oc1=O`, the inhibition was found to be 37.8%.

As for `COc1ccc(N(CC(=O)Nc2ccccc2C)S(=O)(=O)c2c(C)[nH]c(=O)[nH]c2=O)cc1`, the inhibition is 8.99%.

Turning to `CC(C)NC(=O)Cn1c(SCC(=O)c2ccc(F)cc2)nc2ccccc21`, the inhibition amounted to 7.83%.

As for `Cc1cc(C2=NNC(=NC3CC3)SC2)c(C)n1-c1c(C)n(C)n(-c2ccccc2)c1=O`, the inhibition was 4.63%.

With `CN=C1NN=C(c2cc(C)n(-c3ccc(Cl)cc3)c2C)CS1`, the inhibition was found to be 14.6%.

`CCc1ccc(NS(=O)(=O)c2cc3c4c(c2)CCN4C(=O)CC3)cc1`: the inhibition was determined as 1.05%.

For the compound `Cc1oc(-c2cccc(Cl)c2)nc1CN1CCCC(C(=O)NCc2ccco2)C1` (centres undefined), the inhibition came out at 22.8%.

As to `Cc1[nH]c(=O)[nH]c(=O)c1/C=C/C(=O)O`, the inhibition is -4.51%.

As for `Nc1c(C(=O)OCC(=O)NCc2ccccc2)[nH]c(=O)[nH]c1=O`, the inhibition was -9.15%.

Regarding `CCCCn1c(N)c(N(CC(C)C)C(=O)c2ccc(-c3ccc(Cl)cc3)o2)c(=O)[nH]c1=O`, the inhibition amounted to 74.7%.

On to `CNS(=O)(=O)c1ccc(-c2ccc(C=C3C(=O)NC(=O)NC3=O)o2)cc1`, for which the inhibition was -1.77%.

Take `NS(=O)(=O)c1ccc(-c2ccc(C=C3C(=O)NC(=O)NC3=O)o2)cc1`: the inhibition came to 2.79%.

Regarding `CCCc1nc(SCc2ccc(Cl)cc2Cl)n[nH]1`, the inhibition came out at 2.74%.

In the case of `Nc1nc(SCc2ccc(Cl)cc2Cl)n[nH]1`, the inhibition worked out at 1.74%.

Regarding `Cc1cccc2nc(CNC(=O)C3CCC(=O)N(Cc4ccccc4F)C3)cn12` (centres undefined), the inhibition was -13.7%.

Turning to `CC(C)n1c(SCC(=O)Nc2ccc(F)cc2)nnc1C1CC1`, the inhibition was -1.85%.

As to `Cc1nn(C(=O)CCC(=O)NCc2ccc(OC(C)C)cc2)c2ccccc12`, the inhibition is -4.46%.

For `CN(C#N)c1nccc(-c2cccs2)n1`, the inhibition worked out at 19%.

For the compound `COc1ccc(CCNC(=O)c2ccc(Cl)cc2)cc1`, the inhibition was 74.1%.

`COc1ccc(C(=O)NNC(=O)Nc2ccc(Cl)cc2)cc1`: the inhibition is -7.99%.

For `COc1ccc(N/C=C/C(=O)c2ccc(Cl)cc2)cc1`, the inhibition worked out at 45.2%.

Regarding `Cc1ccc(N/C=C/C(=O)c2ccc(C)cc2)cc1`, the inhibition amounted to 19.2%.

Regarding `COc1ccc(C(=O)NCC(=O)NCC(=O)OCc2ccc(Cl)cc2)cc1`, the inhibition was -0.72%.

Consider `Cc1ccc(C(=O)/C=C\NCc2ccccc2)cc1`, for which the inhibition was determined as 37.6%.

For `COC(=O)c1sc2nc(N3CCCCC3)c3c(c2c1N)CCCC3`, the inhibition came out at 1.1%.

For `COC(=O)C1=C(C)OC(N)=C(C#N)C1c1ccc(OC)c(CSc2ccccn2)c1` (centres undefined), the inhibition was found to be 10.8%.

On to `Cc1ccn2c(=O)nc(SCC(=O)N3CCCC3)nc2c1`, for which the inhibition was 8.52%.

Take `O=C(CN1CCCCC1)N/N=C/c1ccc(Cl)cc1Cl`: the inhibition was -4.16%.

For the compound `O=C1CCC(=O)N1CNc1cccnc1`, the inhibition was found to be 3.84%.

Consider `COc1ccc(NCN2C(=O)CCC2=O)cc1`, for which the inhibition came to 61%.

As for `COc1ccccc1-c1cn(C(C)(C)C)nc1C`, the inhibition was -1.55%.

For the compound `O=C(N/N=C/c1cc(Br)c(O)c(Br)c1)c1cccc(C(F)(F)F)c1`, the inhibition is 21%.

For the compound `O=C(N/N=C/c1cccc(C(F)(F)F)c1)c1ccc(O)cc1`, the inhibition came out at 16.8%.

With `C[C@H](CO)N1C[C@H](C)[C@@H](CN(C)S(=O)(=O)c2cn(C)cn2)Oc2ccc(NC(=O)NC3CCCCC3)cc2C1=O`, the inhibition was -8.37%.

For `Cc1ccc(S(=O)(=O)N2CCOCC2)cc1C(=O)N1CCN(c2ccc(C(F)(F)F)cn2)CC1`, the inhibition amounted to 7.63%.

As to `CCCOc1cc(C)c(S(=O)(=O)NCc2cccs2)cc1C`, the inhibition amounted to 6.87%.

For `COc1ccc(Nc2cc(C)nc(N3CCOCC3)n2)cc1`, the inhibition came to 11.6%.

For the compound `CNc1cc(C)nc(-n2nc(C)cc2C)n1`, the inhibition was 77.6%.

Consider `Cc1cc(NCCO)nc(-n2nc(C)cc2C)n1`, for which the inhibition worked out at 39.2%.

Turning to `CCOc1ccc(Nc2cc(C)nc(N3CCOCC3)n2)cc1`, the inhibition was determined as 4.96%.

For `COC1(c2cc(-c3ccccc3)nc(N)n2)CCCCC1`, the inhibition was 39.4%.

`CC1CN(C(C)C(=O)NC(c2ccccc2)c2ccccc2)CC(C)O1` (centres undefined): the inhibition was -1.17%.

For the compound `Cc1cc(NC(=O)CSc2nnnn2-c2ccc(C)c(C)c2)no1`, the inhibition was -1.12%.

On to `O=C(C1CCCN(S(=O)(=O)c2ccc(Br)cc2)C1)N1CCOCC1` (centres undefined), for which the inhibition is -4.37%.

In the case of `COCCn1cnc2c1c(=O)[nH]c(=O)n2Cc1ccccc1`, the inhibition was -2.83%.

For the compound `N#Cc1c[nH]n2c(=O)c3c(nc12)CCC3`, the inhibition was -2.17%.

`Cc1[nH]n2c(=O)c3c(nc2c1-c1ccc(F)cc1)CCCC3`: the inhibition came to 18.2%.

Take `O=c1c2c(nc3c(-c4cccc(Br)c4)c[nH]n13)CCCC2`: the inhibition amounted to 76.9%.

Regarding `Cc1[nH]n2c(=O)c3c(nc2c1-c1cccc2ccccc12)CCC3`, the inhibition worked out at 61.6%.

Regarding `Cc1ccc(S(=O)(=O)/N=C(/Nc2ccc(F)cc2F)c2ccc(F)cc2)cc1`, the inhibition was -16.3%.

Consider `CC(Oc1ccc(Cl)cc1Cl)C(=O)Nc1ncccn1` (centres undefined), for which the inhibition stood at 61.7%.

Consider `Cc1cccc(C)c1OC(=O)CCN1C(=O)C2C3C=CC(C4CC34)C2C1=O` (centres undefined), for which the inhibition was determined as 67.5%.

In the case of `Cc1ccc(SCC(=O)NCC2COc3ccccc3O2)cc1` (centres undefined), the inhibition is 29.9%.

Regarding `C/C(O)=C/c1nc2ccccc2[nH]c1=O`, the inhibition amounted to 1.47%.

For the compound `c1ccc2oc(CCc3nc4ccccc4o3)nc2c1`, the inhibition is -3.04%.

On to `CCS(=O)(=O)CCSc1nc2ccccc2o1`, for which the inhibition was -14.9%.

For `Cc1ccc2oc(=O)c(/C=C(\O)CC(C)C)nc2c1`, the inhibition is -17.2%.

Take `Cc1ccc2oc(=O)c(/C=C(\O)C(C)(C)C)nc2c1`: the inhibition was -1%.

Take `CC(C)(C)/C(O)=C/c1nc2ccccc2[nH]c1=O`: the inhibition was -2.24%.

One may read the inhibition as the relative decrease from the control value, in per cent.
